Here are results for 63 compounds from PubChem BioAssay AID1851 (National Center for Advancing Translational Sciences (NCATS), 2009).

SMILES strings stand for the structures. The whole screen tested about 16,000 compounds, of which about 5,700 (36%) were called active. Another 24% or so got no clear call; they are omitted. Calls follow the shape of the dose curve; as a rule, active = well fitted curve in the direction sought with a large enough effect; inconclusive = small, poorly fitted or top-dose-only effect, or effect the other way; inactive = no such curve, though single readings can be large or run the other way. The list shows a part of the results.
% is scaled to controls: 0 for no effect and ±100 for the full control effect.

This assay deals with Cytochrome P450 1A2 (Homo sapiens) (UniProt P05177). Kind of assay: Cytochrome panel assay with activity outcomes. The note with it: recombinant CYP, pro-luciferin dealkylation, luminescence, p450-cyp1a2; series mostly up to 57.1 µM.
Sequence of Cytochrome P450 1A2 (Homo sapiens) (P05177 whole entry, looked up): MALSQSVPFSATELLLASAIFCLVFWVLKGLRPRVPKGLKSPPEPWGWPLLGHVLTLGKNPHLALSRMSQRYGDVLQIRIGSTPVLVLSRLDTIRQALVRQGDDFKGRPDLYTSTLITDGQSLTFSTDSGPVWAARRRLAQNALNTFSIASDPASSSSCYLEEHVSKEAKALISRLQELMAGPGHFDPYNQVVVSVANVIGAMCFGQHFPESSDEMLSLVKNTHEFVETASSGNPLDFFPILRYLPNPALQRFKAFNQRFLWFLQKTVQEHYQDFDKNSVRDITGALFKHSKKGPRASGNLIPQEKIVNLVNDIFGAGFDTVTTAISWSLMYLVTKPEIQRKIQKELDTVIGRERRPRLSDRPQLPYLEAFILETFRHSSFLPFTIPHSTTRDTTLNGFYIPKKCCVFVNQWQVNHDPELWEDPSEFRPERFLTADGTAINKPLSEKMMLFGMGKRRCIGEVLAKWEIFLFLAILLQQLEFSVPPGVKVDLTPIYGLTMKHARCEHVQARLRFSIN
As a reminder, the AC50 is the midpoint of the concentration-response curve, whichever way the signal moves. As to `CC1=C(C(=O)Nc2ccccc2)C(c2ccco2)NC(=S)N1` (stereo not drawn), the AC50 result was “inactive”.
Turning to `O=C(CC(c1ccccc1)c1ccccc1)NCC1CCCO1` (stereo not drawn), the AC50 result was “inactive”.
For `CCCSc1nnc2n(N)c(=O)c3ccccc3n12`, the AC50 was 4.47 µM (active).
In the case of `C=C1C(=O)C=C2CN(C(=O)c3ccccc3)[C@@](Cc3ccc(F)cc3)(C(=O)OC)[C@@H]12`, the AC50 was 15.8 µM (active).
Turning to `CCOc1ccc2nc(NC(=O)c3ccc(S(=O)(=O)N4CCOCC4)cc3)sc2c1`, the AC50 entry was “inactive”.
As for `COCCNc1ncnc2ccc(-c3ccc(C(=O)N(C)C)cc3)cc12`, the AC50 entry is “inactive”.
As for `COc1ccc(-c2nc3ccccc3c(=O)n2N)cc1`, the AC50 is 25.1 µM (active).
For `CCOC(=O)N/N=C1/C[C@@H](O)[C@@H](O)[C@@H]2[C@@H]3C(=O)N([C@@H](C)c4ccccc4)C(=O)[C@H]3CC[C@H]12`, the activity, negative = inhibition was 7.27% [at 11.4 µM] (inactive).
Regarding `O=C(CCN1C(=O)C2C3C=CC(C3)C2C1=O)Nc1ccc2ncccc2c1` (stereo not drawn), the AC50 result was “inactive”.
Same read-out and setting: then `Cc1c(Cl)cccc1NC(=O)CCC(=O)NNC(=O)c1ccco1`, with “inactive”.
With `Cc1ccc(-n2c(C)cc(/C=C(\C#N)C(=O)NCC3CCCO3)c2C)cc1` (stereo not drawn), the AC50 result is “inactive”.
As to `CC(=NC1CCCCC1)c1ccccc1O`, the activity, negative = inhibition is -14.9% [at 11.4 µM] (inactive).
For the compound `CN(C)CCOC(=O)[C@@H](c1ccccc1)C1(O)CCCC1`, the AC50 result was “inactive”.
In the case of `Nc1nc2c(c(=O)[nH]1)CN(c1ccc(S(N)(=O)=O)cc1)CN2`, the activity, negative = inhibition was 8.8% [at 2.29 µM] (inactive).
For the compound `Cc1cc(N)c2ccccc2[n+]1CCCCCCCCCC[n+]1c(C)cc(N)c2ccccc21`, the AC50 entry is “inactive”.
Still for that read-out and setting: then `OC[C@@H](O)COc1cccc2ccccc12`, with 0.631 µM (active); and `CC(C)(C)c1ccc(OCC(=O)NNC(=O)CCc2ccccc2)cc1`, with “inactive”.
With `COC(=O)N1CCC2(CCCN(c3ccc(-c4ccccc4)cc3)C2)CC1`, the AC50 was 20 µM (active).
For `C[N+]1(C)CCC(=C(c2ccccc2)c2ccccc2)CC1`, the activity, negative = inhibition is -2.16% [at 25.6 µM] (inactive).
For the compound `CCc1c2c(nc3ccc(OC)cc13)COC2`, the AC50 was 0.794 µM (active).
For `Cc1ccc(C2/C(=C(/O)c3ccc(Cl)cc3)C(=O)C(=O)N2CC2CCCO2)o1` (stereo not drawn), the AC50 entry was “inactive”.
The same measure, in the same setting: the value for `Cc1ccc(CNC(=O)Cn2c(=O)oc3ccccc32)o1` was 12.6 µM (active).
As for `Cc1nc2cncnc2n(Cc2ccccc2)c1=O`, the AC50 was 12.6 µM (active).
Regarding `O=S(=O)(N/N=C\c1ccc2c(c1)OCO2)c1ccc(Cl)cc1`, the AC50 is 10 µM (active).
Take `CC(C)NC(=O)N1CCCC2(CCN(C(=O)c3ccncc3)CC2)C1`: the AC50 entry is “inactive”.
As to `COCCn1c(=O)cnc2cnc(Oc3cccc(Cl)c3)nc21`, the AC50 was 3.16 µM (active).
For the compound `O=c1c(-c2ccccc2)nc2cnc(Oc3cccc(Cl)c3)nc2n1C1CC1`, the AC50 was 1.58 µM (active).
For `Cc1cc(N=Cc2c(CO)cnc(C)c2O)c(N=Cc2c(CO)cnc(C)c2O)cc1C.[Zn]`, the activity, negative = inhibition is -10.4% [at 2.29 µM] (inactive).
For `COc1ccc(O[C@H]2C=C[C@@H](c3ccccc3)O[C@@H]2CO/N=C(\C)CCN2CCCc3nc(C)c(C)cc32)cc1`, the activity, negative = inhibition was -4.49% [at 11.4 µM] (inactive).
On to `COc1ccc2ccccc2c1/C=C\C(=O)c1ccccc1`, for which the AC50 is 3.16 µM (active).
In the case of `Nc1nc(Br)c2ccccc2c1-c1ccc(F)cc1`, the AC50 was 1.26 µM (active).
`Cc1ccc(-c2nc(-c3nccc4ccccc34)oc2-c2ccccc2)cc1`: the AC50 was 2.51 µM (active).
`O=[N+]([O-])c1cccc(/C=N/Nc2cc(Cl)nc(-c3ccccc3)n2)c1`: the AC50 was 1.26 µM (active).
`O=C(O)c1ccc(NS(=O)(=O)Cc2ccccc2)cc1`: the activity, negative = inhibition was -12.1% [at 11.4 µM] (inactive).
Still for that read-out and setting: the value for `C[C@@]12C[C@H](O)[C@@H]3[C@H](CCC4=CC(=O)CC[C@]43C)[C@H]1CC[C@@H]2c1csc(N)n1` was -9.78% [at 2.29 µM] (inactive).
Regarding `Cc1ccc(NCC(=O)N/N=C\c2ccc([N+](=O)[O-])o2)cc1`, the AC50 was 1.41 µM (active).
`CC1(C)O[C@H]2O[C@@H]([C@H](O)CON3C(=O)c4ccccc4C3=O)[C@H](O)[C@H]2O1`: the activity, negative = inhibition was -10.7% [at 11.4 µM] (inactive).
On to `C/C(CCC(=O)OC[C@@H]1O[C@H](C#Cc2ccccc2)C=C[C@@H]1Oc1ccc(C)cc1)=N/O[C@@H](C)CN1CCCc2nc(C)c(C)cc21`, for which the activity, negative = inhibition was -8.42% [at 11.4 µM] (inactive).
Take `CCN1CCc2c(sc(N)c2C(N)=O)C1`: the AC50 result is “inactive”.
On the same count and under the same terms, then `Cc1ccc(CS(=O)(=O)Cc2ccc(C(=O)NCC3CCCO3)o2)cc1` (stereo not drawn), with “inactive”.
On to `COC(=O)c1cccc(C(=O)Nc2ccc(C)cc2)n1`, for which the AC50 was 1 µM (active).
With `COC(=O)c1ccc(C(NC(=O)c2ccccc2)[C@]2(C)C[C@H]2C2CCCCC2)cc1` (stereo partly drawn), the AC50 result is “inactive”.
With `CSc1nncc(/C(C)=N\Nc2ccccc2)n1`, the AC50 is 12.6 µM (active).
Still for that read-out and setting: the value for `Cc1cccc(Oc2coc3cc(OC(=O)c4cc5ccccc5oc4=O)ccc3c2=O)c1` was “inactive”.
For `CCC(=O)O[C@@]1(C(=O)CCl)[C@@H](C)C[C@@H]2[C@H]3CCC4=CC(=O)C=C[C@@]4(C)[C@]3(F)[C@@H](O)C[C@@]21C`, the activity, negative = inhibition was -9.28% [at 25.6 µM] (inactive).
`CCCc1nn2c(=O)c(C(c3ccc(C)cc3)c3c(O)nc4sc(CCC)nn4c3=O)c(O)nc2s1`: the AC50 result is “inactive”.
Regarding `COC(=O)C/C=C\[C@@H](C)[C@@H](/C=N\O[C@@H](C)c1cn([C@H]2COC[C@H]2O)nn1)NS(=O)(=O)c1ccc(C)cc1`, the activity, negative = inhibition was -5.92% [at 11.4 µM] (inactive).
Regarding `CC(C)(C)C(=O)OCOC(=O)[C@@H]1N2C(=O)[C@@H](NC(=O)[C@H](N)c3ccccc3)[C@H]2SC1(C)C`, the AC50 entry is “inactive”.
Still for that read-out and setting: the value for `COc1ccc2[nH]cc(CCNc3nc(-c4ccccc4OC)nc4ccccc34)c2c1` was 6.31 µM (active); that for `CCCCN(CC)S(=O)(=O)c1ccc(C(=O)Nc2nnc(CSC)o2)cc1` was “inactive”; that for `CCN(CC)c1ccc2c(Cl)cc(=O)oc2c1` was 0.891 µM (active).
Still for that read-out and setting: the value for `COc1cc(/C=C(/NC(=O)c2ccccc2)C(=O)Nc2ccccc2)c([N+](=O)[O-])cc1OC` was “inactive”.
Take `CC(C)C(C(=O)NCC1CCCO1)N(Cc1ccco1)C(=O)CNS(=O)(=O)c1ccc(F)cc1` (stereo not drawn): the AC50 entry was “inactive”.
Regarding `Nc1ncnc2c1ncn2[C@H]1O[C@@H](C(=O)O)[C@@H](O)[C@H]1O`, the activity, negative = inhibition is -10.9% [at 11.4 µM] (inactive).
Take `O=C(NC1CCCC1)C1CC(c2ccc(F)cc2)=NO1` (stereo not drawn): the AC50 was 15.8 µM (active).
Turning to `COc1ccccc1CNc1cc(-c2cccnc2)ncn1`, the AC50 was 1 µM (active).
The same measure, in the same setting: then `Nc1cc(Cl)ccc1Oc1ccccc1`, with 7.94 µM (active); and `C/C(=C\c1ccco1)C1C(C#N)=C(N)Oc2n[nH]c(-c3ccccc3)c21` (stereo not drawn), with 0.2 µM (active); and `COc1ccc2c(c1[N+](=O)[O-])CCC/C2=N/OC(=O)c1ccccc1SC`, with 0.794 µM (active).
In the case of `O=C(c1cccc(F)c1)N1CCC[C@@]2(CCN(c3ccccc3)C2)C1`, the AC50 result was “inactive”.
As to `CCCC/C=C/C(NC(=O)c1ccco1)c1ccccc1` (stereo not drawn), the AC50 is 5.01 µM (active).
Regarding `COc1cccc(Nc2ncc3ncc(=O)n(Cc4cccs4)c3n2)c1`, the AC50 is 1.58 µM (active).
Turning to `COc1ccc(/C(O)=C2\C(=O)C(=O)N(c3cc(C)on3)C2c2ccc(OC)c(OC)c2)cc1OC` (stereo not drawn), the AC50 result is “inactive”.
